# From PubChem BioAssay (EPA / NIEHS)
# Where “and” joins values, the source holds several entries; their conditions need not be identical. Identical values can stand only once. Results filed as inconclusive are left out. Calls of active or inactive are those of the source. Rule for the calls: active = hit-call score of the fitted dose curve at least 0.9, where 1 is the maximum; inconclusive = response in the unintended direction; inactive = score below 0.9.
# Assay: ACEA_ER_AUC_viability: ACEA Biosciences xCELLigence Real-Time Cell Analysis on Estrogen Receptor Agonism for Viability (AID 2283782);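 note: continuous compound exposure with impedance area under curve over 80 h; hit means loss of impedance signal meaning reduced cell growth or viability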
# Procedure: ACEA_ER is a cell-based, single-readout assay that uses T47D, a human breast cell line, with measurements taken at 80 hours after chemical dosing in a 96-well plate, although TO2 (mc0.srcf) used a 384-well plate. Differences in plate size can be ignored given data normalization.ACEA_ER_AUC_viability is one of two assay component(s) measured or calculated from the ACEA_ER assay. It is designed to make measurements of real-time cell-growth kinetics, a form of growth reporter, as detected with electrical impedance signals by Real-Time Cell Electrode Sensor (RT-CES) technology.Data from the assay component ACEA_ER_AUC_viability was analyzed in the positive analysis fitting direction relative to DMSO as the negative control and baseline of activity. Using a type of growth reporter, loss-of-signal activity can be used to understand changes in the viability. Furthermore, this assay endpoint can be referred to as a secondary readout, because this assay has produced multiple assay endpoints where this one serves a viability function. To generalize the intended target to other relatable targets, this assay endpoint is annotated to the cell cycle intended target family, where the subfamily is cytotoxicity.
# The xCELLigence system Multi-E-Plate stations were used to measure the time-dependent response to chemicals. Each compound was tested in an eight-point, 1:4 serial dilution series starting at a maximum final concentration of 100 uM. A maximum starting concentration of 0.5% DMSO was present in the 100 uM chemical samples and was diluted along with the test article dilution series. The screen was performed in biological duplicate using two separate, 96-well, E-Plates 96 for each dilution series (n = 2). Positive controls (MG132 and E2) and a negative control (assay media) were tested in quadruplicate on each testing plate. Then, 0.5% and 0.125% DMSO were tested in duplicates in each plate to serve as solvent controls for the 2 highest concentrations of testing compounds: 100 uM and 25 uM. Reference compounds were tested with 8 concentrations with 1:5 serial dilutions. All screening was carried out by ACEA Biosciences, Inc. (San Diego, CA). T-47D cells purchased from ATCC were maintained in RPMI1640 media supplemented with 10% characterized fetal bovine serum (FBS). Before screening, T-47D cells were preconditioned in assay medium: phenol red-free RPMI1640 supplemented with 10% charcoal-stripped FBS. Cells were then detached and seeded in E-Plates 96 in assay medium. After overnight monitoring of growth once every hour, compounds were added to […] cells and remained in the medium until the end of the experiment. Cellular responses were then recorded once every 5 min for the first 5 h, and once every hour for an additional 100 h.
SMILES,AC50,outcome
CCCCCCCCC1CCC(=O)O1 (stereo not given),67.5 µM (active),
NS(=O)(=O)O,,inactive
CCCCC(CC)C(=O)O (stereo not given),,inactive
O=C(O)CCC(F)(F)C(F)(F)C(F)(F)C(F)(F)C(F)(F)F,,inactive
CCCCCCC(C)(C)C(=O)O,,inactive
CCC(=O)O,,inactive
NC(=NCCCCCCN=C(N)/N=C(\N)Nc1ccc(Cl)cc1)/N=C(\N)Nc1ccc(Cl)cc1,8.38 µM (active) and 9.06 µM (active),
O=C(O)CCC(F)(F)C(F)(F)C(F)(F)C(F)(F)C(F)(F)C(F)(F)F,,inactive
CCCCCCCCCC=CCC1CC(=O)OC1=O (stereo not given),,inactive
Cc1ccc(C)c(S(=O)(=O)O)c1,,inactive
OCC(F)(F)C(F)(F)C(F)(F)C(F)(F)C(F)(F)C(F)(F)C(F)(F)C(F)(F)C(F)(F)C(F)(F)C(F)(F)F,16.6 µM (active),
CCC(C)c1ccccc1O (stereo not given),79.7 µM (active),
CCOC=C(C(=O)OCC)C(=O)OCC,,inactive
CCCCCC(C)OC(=O)COc1ccc(Cl)c2cccnc12 (stereo not given),,inactive
c1ccc2c(c1)CCC2,,inactive
CCN(CCC#N)c1ccccc1,,inactive
CCc1ccccc1O,,inactive
CC(C)(O)C(=O)c1ccccc1,,inactive
O=S(=O)(O)C(F)(F)C(F)(F)C(F)(F)C(F)(F)C(F)(F)C(F)(F)C(F)(F)C(F)(F)C(F)(F)C(F)(F)F,,inactive
C=CC(=O)OCCN(CC)CC,,inactive

SMILES,AC50,outcome
C=Cc1ccc(O)c(OC)c1,,inactive
O=C1c2ccc(O)c(O)c2C(=O)c2c(O)ccc(O)c21,6.67 µM (active),
NCc1cccc(CN)c1,,inactive
O=C(O)c1cccc(C(=O)O)n1,,inactive
CCCCCCCCC(C)=O,9.92 µM (active),
c1cc[nH]c1,50 µM (active),
C=COC(=O)C(C)(C)CCCCCC,19.6 µM (active),
CCCCCCc1ccc(N)cc1,50 µM (active),
Cc1ccc(C(=O)c2ccccc2)cc1,72.3 µM (active),
Nc1ccn([C@@H]2O[C@H](CO)[C@@H](O)C2O)c(=O)n1 (stereo not given in full),9.92 µM (active),
O=C(O)C(=O)O,,inactive
CCCCCCCCCCCC,50 µM (active) and 40.4 µM (active),
COc1cccc(O)c1,,inactive
CCCCC(CC)C(=O)OCCOCCOCCOCCOC(=O)C(CC)CCCC (stereo not given),,inactive
CC(C)CCOCCC(C)C,37.5 µM (active),
CCCCCCCCCCCCCCC,,inactive
CC1CNCC(C)O1 (stereo not given),,inactive
Oc1cccc2c(O)cccc12,20.2 µM (active),
CC(C)(C)C1CCCCC1O (stereo not given),77.7 µM (active),
O=C1NS(=O)(=O)c2ccccc21,,inactive
